Measurements published in PubChem BioAssay (EPA / NIEHS).
Inconclusive results are not listed. The source made the active and inactive calls. The calls were made as follows, unless noted: active = hit-call score of the fitted dose curve at least 0.9, where 1 is the maximum; inconclusive = response in the unintended direction; inactive = score below 0.9.

How the values were obtained:
[1] = ATG_VDRE_CIS: Attagene CIS-FACTORIAL HepG2 Assay for human Vitamin D Receptor Element (VDRE) (AID 2282968; active = hit-call score of the fitted dose curve at least 0.9, where 1 is the maximum; inactive = score below 0.9); settings: HepG2 VDRE cis-reporter transcription, actives raise or lower the signal
Outline: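 Reporter mRNA induction, quantified by capillary electrophoresis of fluorescently labelled RT-PCR products, was read 24 h after dosing HepG2 cells carrying transiently transfected cis-regulated reporter units; gain or loss relative to DMSO.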

[2] = molecular target: Nuclear receptor subfamily 1 group I member 3 (Homo sapiens) (UniProt Q14994); test: ATG_CAR_TRANS: Attagene TRANS-FACTORIAL HepG2 Assay for human Constitutive Androstane Receptor (CAR) (AID 2282969); settings: HepG2 Attagene TRANS-FACTORIAL CAR reporter;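 also: activators raise reporter mRNA above DMSO so AC50 marks induction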
Chain of Nuclear receptor subfamily 1 group I member 3 (Homo sapiens) (Q14994 whole entry, looked up, the tested form may be a part): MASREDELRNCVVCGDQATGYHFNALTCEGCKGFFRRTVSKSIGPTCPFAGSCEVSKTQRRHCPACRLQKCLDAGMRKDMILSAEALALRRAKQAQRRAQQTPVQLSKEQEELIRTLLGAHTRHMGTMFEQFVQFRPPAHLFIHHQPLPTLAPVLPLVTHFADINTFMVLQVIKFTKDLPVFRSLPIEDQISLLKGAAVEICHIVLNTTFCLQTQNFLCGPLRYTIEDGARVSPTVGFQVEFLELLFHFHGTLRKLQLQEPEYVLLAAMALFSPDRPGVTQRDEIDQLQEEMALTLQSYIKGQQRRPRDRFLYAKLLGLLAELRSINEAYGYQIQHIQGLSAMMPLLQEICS
Outline: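 Readout is reporter mRNA induction, quantified by fluorescent primer extension and capillary electrophoresis after RT-PCR. Cells were HepG2 transiently carrying chimeric NR-Gal4 constructs with GAL4-UAS reporters, treated for 24 h; activity scored upward from DMSO.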

[3] = molecular target: Steroid hormone receptor ERR1 (Homo sapiens) (UniProt P11474); test: ATG_ERRa_TRANS: Attagene TRANS-FACTORIAL HepG2 Assay for human Estrogen-Related Receptor alpha (ERRa) (AID 2282971); settings: HepG2 Attagene TRANS reporter, ERRa transactivation
Chain of Steroid hormone receptor ERR1 (Homo sapiens) (P11474 whole entry, looked up, the tested form may be a part): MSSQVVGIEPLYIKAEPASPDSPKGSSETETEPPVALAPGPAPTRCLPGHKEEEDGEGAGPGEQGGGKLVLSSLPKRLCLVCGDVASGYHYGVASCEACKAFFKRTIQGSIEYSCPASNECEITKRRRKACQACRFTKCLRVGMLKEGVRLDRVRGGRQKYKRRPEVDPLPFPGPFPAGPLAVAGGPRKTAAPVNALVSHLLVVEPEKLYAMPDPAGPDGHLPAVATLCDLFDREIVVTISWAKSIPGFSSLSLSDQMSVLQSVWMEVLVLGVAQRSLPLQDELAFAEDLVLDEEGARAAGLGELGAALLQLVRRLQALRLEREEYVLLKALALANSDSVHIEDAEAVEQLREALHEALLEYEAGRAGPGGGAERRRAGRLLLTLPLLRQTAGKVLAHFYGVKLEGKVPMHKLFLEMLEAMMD
Outline: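 HepG2 cells were transiently transfected with multiple GAL4-UAS reporter units, then dosed with compound for 24 h. Total RNA was reverse-transcribed, reporter cDNA PCR-amplified and fluorescently labelled, and fragments resolved by capillary electrophoresis; induction was compared with DMSO.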

[4] = molecular target: X-box-binding protein 1 (Homo sapiens) (UniProt P17861); test: ATG_Xbp1_CIS: Attagene CIS-FACTORIAL HepG2 Assay for human X-box Binding Protein 1 (XBP1) (AID 2282972; active = hit-call score of the fitted dose curve at least 0.9, where 1 is the maximum; inactive = score below 0.9); settings: HepG2 XBP1 cis-element reporter, Attagene multiplex; actives raise or lower the signal
Chain of X-box-binding protein 1 (Homo sapiens) (P17861 whole entry, looked up): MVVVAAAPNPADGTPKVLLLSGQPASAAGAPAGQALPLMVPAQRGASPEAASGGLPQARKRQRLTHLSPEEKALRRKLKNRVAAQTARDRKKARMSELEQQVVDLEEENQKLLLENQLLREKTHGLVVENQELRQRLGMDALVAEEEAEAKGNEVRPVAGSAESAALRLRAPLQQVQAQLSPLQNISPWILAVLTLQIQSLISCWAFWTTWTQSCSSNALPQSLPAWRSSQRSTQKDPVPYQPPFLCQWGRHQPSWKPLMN
Outline: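 HepG2 cells transiently transfected with cis-regulated multiple reporter transcription units; endogenous transcription factor activity measured 24 hours after chemical dosing. Reporter mRNA quantified by RT-PCR, 6-FAM primer extension, HpaI digestion and capillary electrophoresis; bidirectional fitting versus DMSO.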

[5] = molecular target: Androgen receptor (Homo sapiens) (UniProt P10275); test: ATG_AR_TRANS: Attagene TRANS-FACTORIAL HepG2 Assay for human Androgen Receptor (AR) (AID 2282973); settings: HepG2 Attagene TRANS-FACTORIAL AR reporter transcription
Chain of Androgen receptor (Homo sapiens) (P10275 whole entry, looked up, the tested form may be a part): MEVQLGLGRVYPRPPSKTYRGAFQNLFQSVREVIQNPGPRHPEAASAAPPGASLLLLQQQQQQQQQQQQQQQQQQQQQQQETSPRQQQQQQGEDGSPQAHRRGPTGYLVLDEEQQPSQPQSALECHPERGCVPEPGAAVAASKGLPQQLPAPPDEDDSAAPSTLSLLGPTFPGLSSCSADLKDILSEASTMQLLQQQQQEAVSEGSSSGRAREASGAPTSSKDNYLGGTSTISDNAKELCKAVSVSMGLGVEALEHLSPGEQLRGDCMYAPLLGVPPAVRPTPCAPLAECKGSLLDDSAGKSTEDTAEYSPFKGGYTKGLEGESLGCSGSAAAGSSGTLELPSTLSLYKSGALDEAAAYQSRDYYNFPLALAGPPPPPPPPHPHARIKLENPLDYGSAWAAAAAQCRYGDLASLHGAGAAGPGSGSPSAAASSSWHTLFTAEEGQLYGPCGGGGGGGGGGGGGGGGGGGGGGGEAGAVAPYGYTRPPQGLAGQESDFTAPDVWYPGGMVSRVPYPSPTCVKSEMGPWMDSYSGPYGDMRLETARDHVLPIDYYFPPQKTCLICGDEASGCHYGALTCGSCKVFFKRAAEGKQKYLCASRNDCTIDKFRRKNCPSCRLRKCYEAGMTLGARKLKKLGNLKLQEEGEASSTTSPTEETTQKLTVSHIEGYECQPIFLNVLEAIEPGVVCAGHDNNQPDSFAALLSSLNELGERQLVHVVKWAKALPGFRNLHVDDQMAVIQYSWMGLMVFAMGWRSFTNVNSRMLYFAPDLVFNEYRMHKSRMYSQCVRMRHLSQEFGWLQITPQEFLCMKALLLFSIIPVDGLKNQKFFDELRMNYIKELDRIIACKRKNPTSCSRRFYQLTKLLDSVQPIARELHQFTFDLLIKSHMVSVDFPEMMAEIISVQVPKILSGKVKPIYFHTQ
Outline: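 Transfected HepG2, 24 h treatment, chimeric NR-Gal4 driving GAL4-UAS reporters. mRNA induction by RT-PCR/capillary electrophoresis fluorescence; DMSO as negative control and baseline.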

[6] = ATG_M_19_TRANS: Attagene TRANS-FACTORIAL HepG2 Assay for M19 Transcription Factor (Internal Marker) (AID 2282974); settings: HepG2 Attagene TRANS-FACTORIAL M19 internal marker reporter
Outline: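 Cells: human HepG2, transiently transfected with multiplexed reporter transcription units. Exposure: 24 h. Detection: RT-PCR of reporter mRNA with capillary electrophoresis. Analysis: gain-of-signal vs DMSO.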

[7] = ATG_Hpa5_TRANS: Attagene TRANS-FACTORIAL HepG2 Assay for human GAL4-Hpa5 Hepatocyte Transcription Factor Basal Promoter (AID 2282975); settings: HepG2 Attagene GAL4-Hpa5 transcription reporter;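 also: hits are increases in reporter mRNA over DMSO baseline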
Outline: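 Basal-promoter GAL4 background control within the HepG2 trans-factorial panel of transiently transfected reporter units. Reporter mRNA is measured 24 h after dosing by RT-PCR and capillary electrophoresis, fitted for gain of signal versus DMSO.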

[8] = molecular target: Estrogen-related receptor gamma (Homo sapiens) (UniProt P62508); test: ATG_ERRg_TRANS: Attagene TRANS-FACTORIAL HepG2 Assay for human Estrogen-Related Receptor gamma (ERRg) (AID 2282977); settings: HepG2 Attagene TRANS reporter, ERRg transactivation;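 also: hits increase reporter signal over DMSO so potencies reflect activators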
Chain of Estrogen-related receptor gamma (Homo sapiens) (P62508 whole entry, looked up, the tested form may be a part): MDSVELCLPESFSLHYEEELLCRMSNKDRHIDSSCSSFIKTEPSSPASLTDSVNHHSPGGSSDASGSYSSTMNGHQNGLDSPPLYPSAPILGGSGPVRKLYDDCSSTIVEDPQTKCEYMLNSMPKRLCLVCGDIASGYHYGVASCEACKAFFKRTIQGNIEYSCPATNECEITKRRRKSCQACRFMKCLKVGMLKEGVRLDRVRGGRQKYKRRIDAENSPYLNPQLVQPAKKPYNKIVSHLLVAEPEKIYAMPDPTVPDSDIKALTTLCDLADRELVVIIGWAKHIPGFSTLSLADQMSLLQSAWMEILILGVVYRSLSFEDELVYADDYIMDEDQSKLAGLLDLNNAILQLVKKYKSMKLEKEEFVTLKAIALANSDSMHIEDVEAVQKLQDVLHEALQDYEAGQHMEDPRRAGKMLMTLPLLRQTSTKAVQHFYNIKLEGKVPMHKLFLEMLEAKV
Outline: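 HepG2 cells transiently transfected with multiplexed GAL4-UAS reporter units driven by chimeric NR-Gal4 proteins; 24 h exposure. Reporter mRNA quantified by RT-PCR, fluorescent labelling, HpaI digestion and capillary electrophoresis; gain of signal vs DMSO.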

[9] = molecular target: Glucocorticoid receptor (Homo sapiens) (UniProt P04150); test: ATG_GR_TRANS: Attagene TRANS-FACTORIAL HepG2 Assay for human Glucocorticoid Receptor (GR) (AID 2282978); settings: HepG2 Attagene TRANS GR reporter, mRNA transcription;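 also: activators score as hits since higher reporter transcript over DMSO is fitted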
Outline: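 In this trans-factorial format, exogenous NR-GAL4 chimeric proteins in transfected HepG2 cells regulate GAL4-UAS reporter transcription. After 24 h treatment, reporter mRNA induction relative to DMSO is read by RT-PCR and capillary electrophoresis.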

[10] = molecular target: Oxysterols receptor LXR-alpha (Homo sapiens) (UniProt Q13133); test: ATG_LXRa_TRANS: Attagene TRANS-FACTORIAL HepG2 Assay for human Liver X Receptor alpha (LXRa) (AID 2282980); settings: HepG2 Attagene TRANS reporter, LXRa transactivation
Chain of Oxysterols receptor LXR-alpha (Homo sapiens) (Q13133 whole entry, looked up): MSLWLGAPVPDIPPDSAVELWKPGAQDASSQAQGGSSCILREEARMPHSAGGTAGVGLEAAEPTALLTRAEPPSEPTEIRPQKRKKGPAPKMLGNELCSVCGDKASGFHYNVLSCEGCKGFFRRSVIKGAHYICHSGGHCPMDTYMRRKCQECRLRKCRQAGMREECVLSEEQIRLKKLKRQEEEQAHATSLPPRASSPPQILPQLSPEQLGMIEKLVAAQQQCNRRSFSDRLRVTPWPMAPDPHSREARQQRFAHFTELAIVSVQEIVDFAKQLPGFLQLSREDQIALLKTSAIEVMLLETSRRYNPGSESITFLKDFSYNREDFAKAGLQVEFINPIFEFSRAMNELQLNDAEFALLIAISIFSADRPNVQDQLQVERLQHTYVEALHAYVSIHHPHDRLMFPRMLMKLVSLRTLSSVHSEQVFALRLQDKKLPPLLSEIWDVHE
Outline: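 Transient HepG2 transfectants, 24 h dosing, RT-PCR/CE mRNA reporter quantitation; gain-of-signal vs DMSO.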

[11] = molecular target: Oxysterols receptor LXR-beta (Homo sapiens) (UniProt P55055); test: ATG_LXRb_TRANS: Attagene TRANS-FACTORIAL HepG2 Assay for human Liver X Receptor beta (LXRb) (AID 2282981); settings: HepG2 Attagene TRANS GAL4-LXRb reporter, mRNA
Chain of Oxysterols receptor LXR-beta (Homo sapiens) (P55055 whole entry, looked up, the tested form may be a part): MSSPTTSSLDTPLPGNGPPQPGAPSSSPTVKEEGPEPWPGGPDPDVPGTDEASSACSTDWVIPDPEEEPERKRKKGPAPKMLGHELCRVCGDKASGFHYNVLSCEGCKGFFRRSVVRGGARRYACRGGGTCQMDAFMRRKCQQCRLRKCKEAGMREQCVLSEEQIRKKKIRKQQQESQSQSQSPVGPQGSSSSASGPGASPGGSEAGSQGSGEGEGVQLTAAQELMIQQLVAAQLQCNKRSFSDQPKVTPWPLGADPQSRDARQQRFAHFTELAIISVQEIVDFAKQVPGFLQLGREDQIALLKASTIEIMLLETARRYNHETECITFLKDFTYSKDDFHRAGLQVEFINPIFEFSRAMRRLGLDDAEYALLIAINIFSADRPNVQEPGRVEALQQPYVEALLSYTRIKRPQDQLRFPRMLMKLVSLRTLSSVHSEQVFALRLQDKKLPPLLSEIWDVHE
Outline: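 Transient transfection HepG2 (multiplexed RTUs, GAL4-UAS); NR-Gal4 chimera; 24 h exposure; RNA → RT-PCR → 6-FAM primer extension → HpaI → CE; increase vs DMSO.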

[12] = molecular target: Hepatocyte nuclear factor 4-alpha (Homo sapiens) (UniProt P41235); test: ATG_HNF4a_TRANS: Attagene TRANS-FACTORIAL HepG2 Assay for human Hepatocyte Nuclear Factor 4 alpha (HNF4a) (AID 2282982); settings: HepG2 HNF4a transactivation reporter, mRNA readout
Chain of Hepatocyte nuclear factor 4-alpha (Homo sapiens) (P41235 whole entry, looked up, the tested form may be a part): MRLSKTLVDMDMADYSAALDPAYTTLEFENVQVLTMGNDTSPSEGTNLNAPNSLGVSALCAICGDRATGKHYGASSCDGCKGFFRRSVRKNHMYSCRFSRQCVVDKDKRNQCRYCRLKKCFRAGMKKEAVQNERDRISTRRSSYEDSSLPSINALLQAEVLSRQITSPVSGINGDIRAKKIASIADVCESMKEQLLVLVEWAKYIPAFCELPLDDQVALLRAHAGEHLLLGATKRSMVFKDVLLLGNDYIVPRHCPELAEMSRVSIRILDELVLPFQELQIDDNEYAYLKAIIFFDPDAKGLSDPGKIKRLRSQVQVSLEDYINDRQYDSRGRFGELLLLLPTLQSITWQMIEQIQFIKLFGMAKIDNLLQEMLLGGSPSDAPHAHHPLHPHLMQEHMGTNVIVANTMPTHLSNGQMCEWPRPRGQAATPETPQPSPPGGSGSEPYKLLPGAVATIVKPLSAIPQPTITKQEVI
Outline: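 Readout is fluorescent reporter-transcript fragments resolved by capillary electrophoresis after RT-PCR from HepG2 cells dosed for 24 h. Cells carried transfected GAL4-UAS reporter constructs measuring exogenous NR-GAL4 chimera activity; DMSO served as baseline.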

[13] = ATG_M_32_TRANS: Attagene TRANS-FACTORIAL HepG2 Assay for M32 Transcription Factor (Internal Marker) (AID 2282984); settings: HepG2 Attagene TRANS M32 internal marker reporter
Outline: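 Measures reporter mRNA induction in human HepG2 liver cells after 24 h chemical treatment. Transcripts from transiently transfected GAL4-UAS reporter units are amplified, fluorescently labelled and sized by capillary electrophoresis; gain of signal relative to DMSO.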

[14] = molecular target: Nuclear receptor subfamily 4 group A member 2 (Homo sapiens) (UniProt P43354); test: ATG_NURR1_TRANS: Attagene TRANS-FACTORIAL HepG2 Assay for human Nuclear Receptor Related Protein 1 (NURR1) (AID 2282985); settings: HepG2 Attagene TRANS reporter, mRNA readout
Chain of Nuclear receptor subfamily 4 group A member 2 (Homo sapiens) (P43354 whole entry, looked up, the tested form may be a part): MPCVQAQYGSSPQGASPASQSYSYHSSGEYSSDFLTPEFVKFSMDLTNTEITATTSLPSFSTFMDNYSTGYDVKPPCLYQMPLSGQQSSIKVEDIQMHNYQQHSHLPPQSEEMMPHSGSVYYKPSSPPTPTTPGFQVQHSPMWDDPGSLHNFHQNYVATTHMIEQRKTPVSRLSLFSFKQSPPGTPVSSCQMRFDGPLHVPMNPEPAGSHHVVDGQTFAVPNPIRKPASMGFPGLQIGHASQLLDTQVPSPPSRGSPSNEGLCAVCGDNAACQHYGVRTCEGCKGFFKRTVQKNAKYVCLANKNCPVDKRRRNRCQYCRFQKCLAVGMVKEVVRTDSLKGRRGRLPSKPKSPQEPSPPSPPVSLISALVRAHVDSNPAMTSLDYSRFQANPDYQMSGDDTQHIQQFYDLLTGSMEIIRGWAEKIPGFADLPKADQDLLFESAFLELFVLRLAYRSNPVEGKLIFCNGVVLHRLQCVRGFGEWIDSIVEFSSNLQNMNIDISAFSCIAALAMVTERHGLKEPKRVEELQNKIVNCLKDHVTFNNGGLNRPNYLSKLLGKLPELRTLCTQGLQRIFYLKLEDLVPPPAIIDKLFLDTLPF
Outline: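 Transient transfection of HepG2, human liver cells, with multiple GAL4-UAS reporter transcription units. Cells dosed 24 h, RNA isolated, reverse-transcribed, PCR-amplified, FAM-labelled, HpaI-digested, sized by capillary electrophoresis. DMSO served as negative control.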

[15] = molecular target: Transcriptional activator Myb (Homo sapiens) (UniProt P10242); test: ATG_Myb_CIS: Attagene CIS-FACTORIAL HepG2 Assay for human Myeloblastosis (Myb) Proto-Oncogene Transcription Factor (AID 2282986; active = hit-call score of the fitted dose curve at least 0.9, where 1 is the maximum; inactive = score below 0.9); settings: HepG2 Attagene CIS-FACTORIAL Myb reporter transcription; actives raise or lower the signal
Outline: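 Steps: transfect HepG2 with cis-regulated reporter units; dose with chemical for 24 h; isolate RNA, reverse-transcribe, PCR-amplify and FAM-label reporter sequences; digest with HpaI; resolve by capillary electrophoresis. Activity fitted in both directions relative to DMSO.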

[16] = molecular target: Nuclear respiratory factor 1 (Homo sapiens) (UniProt Q16656); test: ATG_NRF1_CIS: Attagene CIS-FACTORIAL HepG2 Assay for human Nuclear Respiratory Factor 1 (NRF1) Orphan Gene (AID 2282987; active = hit-call score of the fitted dose curve at least 0.9, where 1 is the maximum; inactive = score below 0.9); settings: HepG2 NRF1 cis-element reporter, Attagene multiplex; actives raise or lower the signal
Chain of Nuclear respiratory factor 1 (Homo sapiens) (Q16656 whole entry, looked up, the tested form may be a part): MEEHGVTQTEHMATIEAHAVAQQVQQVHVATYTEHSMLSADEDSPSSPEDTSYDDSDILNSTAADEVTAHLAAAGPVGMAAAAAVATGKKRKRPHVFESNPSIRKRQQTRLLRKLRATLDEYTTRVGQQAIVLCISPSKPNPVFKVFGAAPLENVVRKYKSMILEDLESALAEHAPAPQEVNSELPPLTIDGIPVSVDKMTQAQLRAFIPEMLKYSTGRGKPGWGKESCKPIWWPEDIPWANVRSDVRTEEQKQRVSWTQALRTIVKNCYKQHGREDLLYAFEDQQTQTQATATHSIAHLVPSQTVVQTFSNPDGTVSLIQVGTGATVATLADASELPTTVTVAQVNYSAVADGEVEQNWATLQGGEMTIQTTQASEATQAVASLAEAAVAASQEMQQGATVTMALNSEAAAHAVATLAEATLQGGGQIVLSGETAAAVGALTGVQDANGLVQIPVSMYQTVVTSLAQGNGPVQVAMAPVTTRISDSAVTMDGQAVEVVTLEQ
Outline: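 Fluorescence intensity of labelled reporter cDNA fragments, resolved by capillary electrophoresis, served as readout for NRF1 cis-element activity. Transiently transfected HepG2 cells were dosed for 24 hours; activity in either direction was fitted against DMSO negative control.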

[17] = ATG_TGFb_CIS: Attagene CIS-FACTORIAL HepG2 Assay for human Transforming Growth Factor (TGF) (AID 2282967; active = hit-call score of the fitted dose curve at least 0.9, where 1 is the maximum; inactive = score below 0.9); settings: HepG2 Attagene CIS TGFb reporter, mRNA transcription; actives raise or lower the signal
Outline: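 HepG2 cells transiently transfected with cis-promoter-driven multiplexed reporter units; 24 h compound exposure. Reporter mRNA measured by RT-PCR, 6-FAM labeling, HpaI digestion and capillary electrophoresis; bidirectional fit versus DMSO baseline.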

Measured: AC50

N#CSCSC#N
not listed: [17]
inactive: all other assays above

CCOP(=S)(OCC)OC(Cl)C(Cl)(Cl)Cl (stereo not drawn)
active: [1] 50 µM
not listed: [3] | [5] | [6] | [9]
inactive: all other assays above

C=C(C)[C@H]1Cc2c(ccc3c2O[C@@H]2COc4cc(OC)c(OC)cc4[C@@H]2C3=O)O1
inactive: [17] | [2] | [3] | [8] | [10] | [11] | [12] | [15] | [16]
active: [4] 0.0204 µM

COP(=O)(OC)SCn1c(=O)oc2cc(Cl)cnc21
not listed: [8] | [10] | [12] | [13] | [14] | [17]
inactive: all other assays above

CC(C)=CC1C(C(=O)OCN2C(=O)C3=C(CCCC3)C2=O)C1(C)C (stereo not drawn)
active: [1] 31.7 µM | [4] 50 µM | [15] 50 µM
not listed: [2] | [3] | [12]
inactive: all other assays above

CSc1nnc(C(C)(C)C)c(=O)n1N
inactive: [17] | [1] | [4] | [11] | [12] | [14] | [15] | [16]

CC(=NC#N)N(C)Cc1ccc(Cl)nc1
not listed: [2] | [3] | [5] | [6] | [8] | [9]
inactive: all other assays above

CN(C)NC(=O)CCC(=O)O
not listed: [2] | [5] | [6] | [7] | [8] | [9] | [12]
inactive: all other assays above
